# Assay results reported in PubChem BioAssay (NCI).
# Where “and” joins values, the source holds several entries; their conditions need not be identical. Equal entries are not always repeated. This is part of a sample that, as a whole, favours compounds with a hit. Of some 83,000 tested, about 20% had one in any assay.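 Each cell line was grown in a 96-well plate and treated with one concentration of compound for 48 hours. Values below 10 were considered active.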 Values without a mark were called inactive. Calls of active or inactive are those of the source. Starred links: 1 amine or outer side, 2 acyl side, 3 side chain; linkers in the order of their positions; H or OH if unused. Positions of bridges follow the written chain, without caps; N, C: chain ends. Non-standard residues stand in square brackets, D forms with d. Residues, ends and D or L forms follow the SMILES beside them. Chains are numbered I, II in the order given. Actinocin(9to1) = Cc1c2oc3c(C)ccc(C(=O)[*:1])c3nc-2c(C(=O)[*:2])c(N)c1=O; aThr = C[C@H](O)[C@H](N)C(=O)O; NMeV = CN[C@H](C(=O)O)C(C)C; Sar = CNCC(=O)O
# Test system: EKVX NSCLC
# Assay: NCI-60 one-dose screen, 48 h (100 = growth as untreated, 0 = no growth, -100 = all killed)
# Conditions: 0.0025 µM
# Procedure: Growth inhibition of the EKVX human Non-Small Cell Lung tumor cell line is measured as a screen for anti-cancer activity. Cells are grown in 96 well plates and exposed to the test compound for 48 hours. Compounds are tested at a single concentration, which is 10^-5 M for most compounds. The reported endpoint is percent growth (GI% or GIPRCNT), where numbers from 0 - 100% represent growth inhibition, and numbers from -100% - 0 represent cell death. For example, a value of 40 represents 60% growth inhibition. A value of 0 means no net growth occurred over the course of the experiment. A value of -40 indicates 40% of cells at the beginning of the experiment died by the end of the experiment. A value of -100 means all cells are dead at the end of the experiment.
# NCI-60 Human Tumor Cell Lines Screen was performed using the standard one-dose NCI protocol, which is described in more detail at https://dtp.cancer.gov/discovery_development/nci-60/default.htm.
# Compounds with GIPRCNT values below 10 were considered active. Activity score was based on GIPRCNT using the following formula: […]
# Score is 0 for GIPRCNT values of 100 or above, 50 for GIPRCNT values of 0, and 100 for GIPRCNT values of -100.
row,SMILES,growth [%]
1,"Cc1c2oc3c(C)ccc(C(=O)N[C@@H]4C(=O)N[C@H](C(C)C)C(=O)N5CCC[C@H]5C(=O)N(C)CC(=O)N(C)[C@@H](C(C)C)C(=O)O[C@H]4C)c3nc-2c(C(=O)N[C@@H]2C(=O)N[C@H](C(C)C)C(=O)N3CCC[C@H]3C(=O)N(C)CC(=O)N(C)[C@@H](C(C)C)C(=O)O[C@H]2C)c(N)c1=O (I: [aThr][dV]P[Sar][NMeV] / II: [aThr][dV]P[Sar][NMeV]; ester I:1-I:C, II:1-II:C; linker I:N-II:N via Actinocin(9to1))",54

# Same assay, conditions: 10 µM
row,SMILES,growth
1,COc1cc(C(C)(C)C)cc(OC)c1C(O)(c1c(OC)cc(C(C)(C)C)cc1OC)c1c(OC)cc(C(C)(C)C)cc1OC,-50.5% (active)
2,O=c1[nH]cc(F)c(=O)[nH]1,74.3% and 82.4%
3,"Cc1c2oc3c(C)ccc(C(=O)N[C@@H]4C(=O)N[C@H](C(C)C)C(=O)N5CCC[C@H]5C(=O)N(C)CC(=O)N(C)[C@@H](C(C)C)C(=O)O[C@H]4C)c3nc-2c(C(=O)N[C@@H]2C(=O)N[C@H](C(C)C)C(=O)N3CCC[C@H]3C(=O)N(C)CC(=O)N(C)[C@@H](C(C)C)C(=O)O[C@H]2C)c(N)c1=O (I: [aThr][dV]P[Sar][NMeV] / II: [aThr][dV]P[Sar][NMeV]; ester I:1-I:C, II:1-II:C; linker I:N-II:N via Actinocin(9to1))",-11% (active)
4,O=C(/C(=C/c1ccccc1)CBr)c1ccccc1,82.1%
5,CN1CCN(c2ccc3nc(-c4ccc5nc(-c6ccc(O)cc6)[nH]c5c4)[nH]c3c2)CC1,105%
6,BrC/C=C/C[P+](c1ccccc1)(c1ccccc1)c1ccccc1,70.2%
7,Cc1cnc(/C=N\NC(N)=S)c2cccc(N)c12,29.5%
8,Cc1cc(NCCCN(C)C)c2ccc3c(ccc4c(NCCCN(C)C)cc(C)nc43)c2n1,-34.1% (active)
9,CSc1ccc2c(c1)C(N1CCN(C)CC1)Cc1ccccc1S2 (stereo not given),55.9%
10,S=c1[nH]nc(Cc2ccccc2)c(=S)[nH]1,97.8%
11,Nc1ccc2cc(Br)c3ccccc3c2c1,31.3%
12,CN(C)CCC(=O)c1c[nH]c2ccccc12,111%

# Same assay, conditions: 25 µM
row,SMILES,growth [%]
1,O=c1[nH]cc(F)c(=O)[nH]1,58.4

# Same assay, conditions: 50 µM
row,SMILES,growth [%]
1,O=c1[nH]cc(F)c(=O)[nH]1,62.8
